# According to PubChem BioAssay AID1345083 (National Center for Advancing Translational Sciences (NCATS), 2018):
# In all, about 94,000 compounds went through this assay and about 6,200 (6.6%) were called active. Inconclusive results (about 31%) are left out. The full list was thinned out, with actives kept by preference. A number with no mark means an inactive call. Calls follow the shape of the dose curve; as a rule, active = well fitted inhibition curve with a large enough effect; inconclusive = small, poorly fitted or top-dose-only effect; inactive = flat fitted curve, though single readings scatter.
# Test: Cytotoxic Profiling in HEK 293 Cell Line of Diverse Libraries Using Quantitative High-Throughput Screening; also: nearly all actives have a fitted effect of over 60% in size
# Conditions: HEK 293 viability, ATP luminescence (CellTiter-Glo), 48-72 h; series mostly up to 115 µM; activity change, negative = cytotoxicity: at the top concentration
# How it was run: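 Cells seeded first (HEK 293, 250 cells/well), then compound added by pintool. Incubation ran 48 or 72 hr at 37 degree Celsius. CellTiter-Glo was added and luminescence imaged after 10 min at room temperature.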
# % is scaled to controls: 0 for no effect and ±100 for the full control effect; potency is read from the fitted curve at half-maximal effect.
SMILES,"activity change, negative = cytotoxicity",outcome,Potency
CN(c1ccccc1)c1cc(=O)c2ccnc(Nc3cccc([S+](C)(=O)[O-])c3)c2o1,–,–,100 µM (active)
COc1ccc(-c2noc(-c3cccn3CC(=O)Nc3ccccc3)n2)cc1F,-1.07%,–,–
COc1cccc(CN2CC(O)CN(S(C)(=O)=O)CC2=O)c1OC (stereo not drawn),-15.1%,–,–
CCCC(=O)N(C)CC1CCOCC1,9.81%,–,–
CC(C)NC(=O)NC1CCN(c2ccc3nnc(-c4ccccc4)n3n2)C1 (stereo not drawn),-25.3%,–,–
Cc1nnc2n1C(C)CN(C(=O)CCCc1nc(-c3ccncc3)no1)C2 (stereo not drawn),–,inactive,–
CNc1nc(C(=O)NCc2ccc3[nH]c(-c4ccc(F)cc4)c(C)c3c2)cs1,–,–,39.8 µM (active)
O=C(CCC[C@@H]1[C@H]2CCCN3CCC[C@@H](CN1C(=O)c1cccnc1)[C@@H]23)NCCCc1ccccc1,-21.4%,–,–
COCc1nc(C2CCN(C(=O)c3ccoc3)C2)no1 (stereo not drawn),–,inactive,–
O=C(NCc1nnc2ccccn12)C1NCCc2[nH]cnc21 (stereo not drawn),0.78%,–,–
CN1C(=O)CS(=O)(=O)C12CCN(C(=O)C1(c3ccccc3)CC1)CC2,-2.32%,–,–
O=C1CN(Cc2ccc(-c3ccccc3)cc2)CCN1c1cc(Cl)ncn1,–,–,31.6 µM (active)
Cc1cccc(OCC(=O)N2CCCC(n3cc(-c4noc(C)n4)nn3)C2)c1 (stereo not drawn),-2.11%,–,–
CCCCc1ccc(NC(=O)Cn2ccn3nc(-c4ccc(F)cc4)c(CO)c3c2=O)cc1,-0.406%,–,–
CCCCCC(=O)N1CC[C@H]2COC(=O)N2c2cc(F)ccc2C1,-1.72% [at 172 µM],–,–
COCCNC(=O)[C@@H]1C[C@H](Oc2ccccc2)CN1C(=O)c1ccccn1,–,–,inactive
COc1ccc(CC(=O)N2CCC(C(=O)N3CCC(N4Cc5ccccc5C4=O)CC3)CC2)cc1,-9.54%,–,–
CCOC(=O)C1=CN(CC(=O)Nc2ccccc2F)S(=O)(=O)N=C1C,9.12%,–,–
CN(C)c1cccc(Nc2cc3c(cn2)NCCN(Cc2ccccc2)C3)c1,–,–,63.1 µM (active)
CC1(C)[C@H](Cc2cc(CC3CCCCC3)on2)C[C@@H]1NC1CCOCC1,–,–,28.2 µM (active)
CC(C)(C)n1nnnc1C1CC2(CCOCC2)C(=O)N1Cc1cccc(F)c1 (stereo not drawn),–,inactive,–

SMILES,"activity change, negative = cytotoxicity",outcome,Potency
Cc1noc(C)c1C(=O)N[C@@H]1CN(c2ccncn2)C[C@H]1CN(C)C,-7.32%,–,–
COc1ccc2ccc(OCc3nc(C(=O)N4CCC(=O)NCC4C)co3)cc2c1 (stereo not drawn),–,–,44.7 µM (active)
O=C(Nc1ccc(F)cc1)c1cn2cc(-c3ccc(C(F)(F)F)cc3)sc2n1,–,inactive,–
CS(=O)(=O)N1CCCN(C(=O)CN2CCCCCC2)CCNC(=O)CC1c1ccccc1 (stereo not drawn),-21.6%,–,–
O=C(NCCc1ccccc1)N1CCCCCC1CN1CCOCC1 (stereo not drawn),1.18%,–,–
CC[C@H]1CN(S(C)(=O)=O)CC[C@H]1CC(=O)NCc1cccc2ccccc12,-26% [at 172 µM],–,–
Cc1ccc(N2CCN(C(=O)c3ccc4c(c3)N(C)C3CCCCCN3C4=O)CC2)cc1 (stereo not drawn),–,–,39.8 µM (active)
COc1ccc(Nc2ccnc(N3CCCC(C(=O)NCc4ccc(C(F)(F)F)cc4)C3)n2)cc1 (stereo not drawn),–,–,20 µM (active)
COc1ccc(-n2nc(C)c([C@H]3C=C[C@@H](OC(=O)Nc4cccc(F)c4)C3)c2C)cc1,–,–,20 µM (active)
O=C(NCC(=O)N1CCC(c2ccccc2)CC1)c1ccc(-c2cccc(C(F)(F)F)c2)cc1,-41.8%,–,–
O=C1CC2(CCN(C(=O)C3CCN(C(=O)Cc4ccccn4)CC3)CC2)Oc2ccccc2N1,–,inactive,–
COc1cccc(CC(=O)N2CCC(N3C(=O)CCC3C(=O)NCc3ccccc3)CC2)c1 (stereo not drawn),-19.9%,–,–
CCCN1C(=O)NC(Cc2nc(-c3cccnn3)no2)C1=O (stereo not drawn),-0.719%,–,–
Cc1cccc(C(=O)N2C[C@@H](F)C[C@H]2C(=O)N2CCCCC2)c1,1.93%,–,–
Cn1nccc1C(=O)NC1CCCN(c2cc(N3CCCC3)ncn2)C1 (stereo not drawn),–,inactive,–
COc1ccc(-c2ccc(C(=O)NCc3ccc(F)cc3)cc2)nn1,–,inactive,–
Cc1cc2nc3n(c(=O)c2n1CC(=O)Nc1ccc(Br)cc1)CCCC3,-11.8%,–,–
Cn1ncc2c(C(=O)NCc3ccc(C(F)(F)F)cc3)cc(C3C=C(C(F)(F)F)C=CC3)nc21 (stereo not drawn),-19.9%,–,–
Cn1c(=O)[nH]cc(CC(=O)N2CCn3nc(Cc4ccccc4)cc3C2)c1=O,-15.7%,–,–
O=C(CCn1ccn2nc3c(c2c1=O)CCCC3)Nc1ccc(F)cc1Cl,-2.23%,–,–
CCc1cccc(NC(=O)N2[C@@H]3CC[C@H]2CC(NC(=O)c2ccc(F)cc2)C3)c1 (stereo partly drawn),–,–,39.8 µM (active)

SMILES,"activity change, negative = cytotoxicity",outcome,Potency
FC(F)(F)c1cccc(-c2cc(C3=CCOCC3)c3cncn3c2)c1,–,–,100 µM (active)
O=C(O)CCC(=O)N1Cc2[nH]cnc2C[C@H]1c1nc(-c2ccc3ccccc3c2)no1,–,inactive,–
O=c1n(CCN2CCN([S+](=O)([O-])c3cccs3)CC2)nc2n1CCCC2,-2.54%,–,–
Cc1cnc(C2CC2)n1C1CCN(C(=O)C(C)C)CC1,–,inactive,–
CCC(C)NC(=O)N1CCC(CCOC)(NS(C)(=O)=O)CC1 (stereo not drawn),-7.52%,–,–
COc1ccccc1C(=O)NCC1Cn2cccc2C(=O)N1Cc1cccnc1 (stereo not drawn),-6.07%,–,–
COc1ccc(-c2nnc3n2CCN(C(=O)c2cccc(OC)c2)C3)cc1,-1.3%,–,–
Cc1ccc(-n2c(C3CCN(C(=O)c4ccoc4)CC3)n[nH]c2=O)cc1,-4.39%,–,–
COc1ccc(C2Cn3cnc(C(=O)N4CCC(C(=O)NCc5cccc(F)c5)CC4)c3CO2)cc1 (stereo not drawn),17.2%,–,–
O=C1NCCCCCCN(S(=O)(=O)c2cccs2)[C@H]2CCCC[C@@H]12,-15%,–,–
CNC(=O)C1CCCCN1Cc1ccc(-c2cccs2)cc1 (stereo not drawn),–,–,28.2 µM (active)
CCc1noc(-c2cccn3c(CNC(=O)c4cccc(Cl)c4)nnc23)n1,-11.2%,–,–
COc1cc(SC)ccc1C(=O)N[C@@H]1C=C(C(=O)N[C@H](Cc2ccccc2)C(N)=O)C[C@@H](O)[C@@H]1O,-6.4%,–,–
O=C1CC(c2ccccc2)N(Cc2ccncc2)CCCN(C(=O)COc2ccccc2)CCN1 (stereo not drawn),-3.56%,–,–
Cc1cnc(C(=O)N[C@@H]2CCC[C@@H]2C(=O)Nc2ccc3c(c2)OCCO3)cn1,-7.64%,–,–
COCc1nc(C2CCN(C(=O)c3ccn[nH]3)C2)no1 (stereo not drawn),-5.05%,–,–
O=C1NCCCCCN(Cc2cccnc2)[C@@H]2CN(C(=O)C3CCCCC3)CC[C@@H]12,–,inactive,–
O=C(C1CCN([S+](=O)([O-])c2cccs2)CC1)N1CCC(c2nc3ncccc3[nH]2)CC1,-26%,–,–
C#CCNC(=O)C1CN(c2ccc(OC)cc2)C(=O)N1 (stereo not drawn),-25.2% [at 172 µM],–,–
Cc1nc(CCNC(=O)C2CCCN(c3nc(-c4ccccc4)nc4c3CCC4)C2)n[nH]1 (stereo not drawn),–,inactive,–
Cc1nccnc1N1CCC(c2nnc(CN3CCCC3)n2C)CC1,–,inactive,–
